Screening results (PubChem BioAssay)
HSF-1 act: increases HSF-1 driven luciferase reporter signal; activation, % at 9 µM; NIH3T3-HGL HSF-1 luciferase reporter, MG132, 8 h; 100% = twice DMSO control signal; 300,000 compounds, 1.7% hits;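 active = mean replicate activation of at least 50% with a set share of replicates each reaching 50%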
TWEAK-Fn14 inh: inhibitors of TWEAK-Fn14 interaction signaling; AID 1159606; inhibition, % at 10 µM; TWEAK-stimulated Fn14 reporter cells, luciferase luminescence, 8 h; 360,000 compounds, 2% hits; in the data active = inhibition above about 50%
TROY signal inh: blocks TROY-dependent signaling in reporter cells; Q293 LMP1-TROYcd NF-kB luciferase reporter, 4 h; inhibition, % at 10 µM; 360,000 compounds, 0.98% hits;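 active = compounds whose plate-normalised and pattern-corrected inhibition of the luciferase reporter signal at the single screening dose is 50% or more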
LMP1 NFkB inh: inhibitors of Epstein-Barr LMP1-induced NF-kappaB reporter; LMP1-induced NF-kappaB luciferase reporter cells, luminescence; inhibition, % at 12.5 µM; 350,000 compounds, 0.69% hits; AID 504558; in the data active = inhibition above about 41%
HSF1 inh: HSF1 inhibition | NIH3T3-HGL HSE-luciferase, MG132-induced, luminescence 8 h; hits give low values | activity change, negative = inhibition, % at 7.5 µM (by protocol) | 300,000 compounds, 0.77% hits;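 active = more than half of replicate wells show activity change below -50%, luminescence cut by over half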;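 note: luciferase reports HSF-1 transcriptional activity via heat shock element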
HSP90 inh: inhibitors of HSP90 luciferase refolding in rabbit reticulocyte lysate. luciferase refolding luminescence, 3 h. inhibition, % at 5.6 µM. 290,000 compounds, 0.91% hits;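 active = inhibition above the screen-wide mean plus 3 SD, computed separately per campaign, cut at about 16% in these data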;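 note: inhibitors lower the luminescence because luciferase stays unfolded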
A number is an active result; 0 = inactive; - = not tested or not shown. In the library only some 4.7% were active in any assay of this set; here they are far more common.

SMILES	HSF-1 act	TWEAK-Fn14 inh	TROY signal inh	LMP1 NFkB inh	HSF1 inh	HSP90 inh
COc1ccc(S(=O)(=O)N(C)C[C@H]2OCCCC[C@@H](C)Oc3ccc(N(C)C)cc3C(=O)N([C@H](C)CO)C[C@@H]2C)cc1	-	0	0	0	-	-
CCOc1cc(/C=C2\CN(CC)C/C(=C\c3ccc(O)c(OCC)c3)C2=O)ccc1O	0	100.2	0	0	0	0
CCNC(=S)N/N=C/c1ccc(-c2ccccc2)o1	81	0	0	0	0	0
N/C(Cc1ccc(Cl)cc1Cl)=N\OC(=O)c1ccccc1F	68	0	0	0	0	0
COc1ccc(OC)c(CNc2nc3ccccc3n2CCN2CCCCC2)c1	0	0	0	0	0	0
Cc1ccc2nc(-c3ccc(SCC(=O)N4CCc5ccccc54)nc3)[nH]c2c1	102	53	0	0	0	0
CCc1nnc(NC(=O)c2cccc(S(=O)(=O)N3CCCCC3)c2)s1	0	0	0	0	-56	0
O=C(N[C@H](CO)c1ccccc1)[C@H]1O[C@@H](n2ccc(=O)[nH]c2=O)[C@H](O)[C@@H]1O	-	0	0	-	-	-
Cc1ccc2[nH]c3c(=O)n(CCc4cnc[nH]4)cnc3c2c1	0	0	53.2	0	0	0
Cc1cccc(COC(=O)Nc2ccc(NC(=O)c3ccccc3Cl)cc2)c1	0	0	0	0	0	0
C[C@@H]1CN([C@@H](C)CO)S(=O)(=O)c2ccc(Br)cc2O[C@@H]1CN(C)Cc1cccnc1	-	0	0	0	-	-
O=c1c(/C=N\NS(=O)(=O)c2ccccc2)coc2ccc(Cl)cc12	0	0	0	0	-75.0	0
CC1CCc2nc(NC(=O)c3ccc(S(=O)(=O)N4CCCc5ccccc54)cc3)sc2C1 (stereo not given)	0	54.8	0	0	0	0
CCc1nc2ccc(C(=O)NCCN3CCNC3=O)cn2c1N(C)CCC(C)C	-	0	0	-	-	-
CCN(CCCNC(=O)CCc1nc(-c2ccc(C)cc2)no1)c1cccc(C)c1	59.1	0	0	0	0	0
CNC(=O)C1Cc2c(-c3ccc(Cl)cc3)ccnc2O1 (stereo not given)	-	0	0	-	-	-
O=C(c1ccco1)N1CCN(c2ncnc3c(-c4ccccc4)nsc23)CC1	51	0	0	0	0	0
COc1ccc2nc(N3CCCCC3)c(/C=C3\SC(=S)NC3=O)cc2c1	0	0	64	0	0	0
CCCn1c(SCC(=O)N2c3ccccc3Sc3ccccc32)nc2c1c(=O)n(C)c(=O)n2C	0	0	50	0	0	0
O=C(c1cc(C2CC2)nn1-c1ccccc1)N1CCN(S(=O)(=O)c2ccccc2F)CC1	-	0	0	0	-	-
CS(=O)(=O)c1nc(-c2ccc(F)cc2)cc(C(F)(F)F)n1	0	86	52	0	-93	0
c1ccc(-c2ncc(-c3ccn[nH]3)s2)cc1	53	0	0	0	0	0
C=CC[C@H](CC(=O)N(CCO)Cc1ccccc1)C(=O)N[C@@H](COC(=O)[C@H](CC=C)CC(=O)OC(C)(C)C)Cc1c[nH]c2ccccc12	-	0	0	0	-	-
COc1ccc(C(=O)SC2=NCCS2)cc1OC	0	0	0	0	0	0
OCCNc1ncnc2c1ncn2[C@H]1CN(Cc2ccncc2)C[C@@H](CO)O1	-	0	0	-	-	-
SMILES	HSF-1 act	TWEAK-Fn14 inh	TROY signal inh	LMP1 NFkB inh	HSF1 inh	HSP90 inh
Cc1cc(NC(=O)CCCS(=O)(=O)c2nc(-c3cccs3)cc(C(F)(F)F)n2)no1	205	60	66	0	0	0
COC(=O)CCCCC1SCC(NC(=O)OC)C1NC(=O)OC (stereo not given)	0	0	-	0	0	0
c1ccc(CCNc2nc(-c3ccccn3)cs2)cc1	53.5	0	0	0	0	0
Cc1cccc(C)c1NC(=S)N/N=C/c1c(Cl)cccc1Cl	0	0	0	0	0	0
Cc1cc(C(=O)COC(=O)c2ccc[nH]c2=O)c(C)n1C1CC1	0	0	0	0	0	0
COc1ccc(N2CCN(CCCNC(=O)CCCn3c(=O)[nH]c4ccsc4c3=O)CC2)cc1	0	0	0	0	0	0
O[C@H]1C[C@H](c2ccc(Cl)cc2)N(CC2CCCCC2)C[C@@H]1n1cc(C2CC2)nn1	-	0	0	0	-	-
COC(=O)c1ccc2c(=O)n(CCO)c(=S)[nH]c2c1	0	0	0	0	0	0
CC(C)N=C1NN=C(c2ccc(Cl)c(Cl)c2)CS1	0	0	0	0	0	0
Cc1ccccc1NCc1ccc(O)c2ncccc12	0	58.8	0	0	0	0
O=C(NC1CCCC1)C(c1ccncc1)N(Cc1ccccc1)C(=O)c1ccc(-c2ccccc2)[nH]1 (stereo not given)	73	0	0	0	0	0
